Screens: PubChem BioAssay, National Center for Advancing Translational Sciences (NCATS)
In the library only some 21% were active in any assay of this set; here they are far more common.
Pf growth 96h: P. falciparum growth inhibition at 96 hour, primary screen for plastid delayed-death inhibitors; 320,000 tested, 6.9% active; Potency, µM (titrated, usually from 28.7 µM), for the others: at the top dose activity change, negative = inhibition, most hits filed as inhibitors; AID 504834; P. falciparum luciferase reporter growth, 96 h; also: potency is read from the fitted curve at half-maximal effect; % is scaled to controls: 0 for no effect and ±100 for the full control effect
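Delayed-death screen, second-generation endpoint: infected erythrocytes, 2% hematocrit, 0.05% parasitemia final; 96 hours at 37 C, 5% CO2; luciferase detection reagent; luminescence decrease equals reduced growth.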
CHX counter: counter-screen hit for Shiga toxin inhibitors, cycloheximide | 300,000 tested, 12% active | max response, % | cell reporter, cycloheximide protein synthesis inhibition counterscreen; in the data active = max response mostly above about 13%, no sharp cut-off; inactive = mostly below about 14%; also: read at 38.3 µM for the half of the compounds with a filed dose; 0% is about no effect
Pf growth 48h: inhibits P. falciparum growth in the first generation, 48 h; P. falciparum luciferase growth in erythrocytes, 48 h; Potency, µM (series often up to 28.7 µM), inactives show at the top dose activity change, negative = inhibition, actives largely listed as inhibitors; 310,000 tested, 5.9% active; AID 504832; also: potency is read from the fitted curve at half-maximal effect; % is scaled to controls: 0 for no effect and ±100 for the full control effect
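Here the parasites carry a stable luciferase gene and grow inside erythrocytes in Albumax-based RPMI medium with compound for one erythrocytic cycle. Activity is scored as loss of luminescent signal.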
Shiga toxin inh: blocks Shiga toxin action in Vero cells; inhibition, % at 38.7 µM; Vero cells, Shiga toxin protein synthesis inhibition reporter; 290,000 tested, 9.2% active; in the data active = inhibition mostly above about 28%, no sharp cut-off; inactive = mostly below about 43%; also: 0% is about no effect
HCMV antiviral: blocks human cytomegalovirus replication. AID 1259415. 410,000 tested, 4.5% active. HFF cells, HCMV-luciferase reporter, 72 h; active compounds read low. activity change, negative = inhibition, % at 57.5 µM; in the data active = activity change below about -60%; inconclusive = no clear call, values can overlap the other calls; inactive = above about -39%; also: % is scaled to controls: 0 for no effect and ±100 for the full control effect
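Luciferase read-out from HCMV-luciferase-infected HFFs (MOI 1 PFU/cell) 72 h post infection at 37C; compounds added after 16 h cell attachment; activity normalized between buffer-only basal and Salinomycin (10uM) inhibitor controls.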
HCV inh: blocks hepatitis C virus; Potency, µM (top dose mostly 41.8 µM), for the others: at the highest dose activity change, negative = inhibition, usual class: inhibitors; Huh7.5.1 HCVcc-Cre infection, luciferase reporter, 44 h; 340,000 tested, 3.4% active; also: potency is read from the fitted curve at half-maximal effect; % is scaled to controls: 0 for no effect and ±100 for the full control effect
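Reporter virus HCVcc-Cre (~0.5 moi) infects cells exposed to compound; seeding density 1,000 cells/well with 4 h settling beforehand. Luminescence, 15 sec read, taken 44 h post-infection following a 15 min RT substrate incubation.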
* marks the source's active call; other numbers are inactive results; [ ] = dose if it differs, or a comment. Unless noted, calls follow the shape of the dose curve; as a rule, active = well fitted inhibition curve with a large enough effect; inconclusive = small, poorly fitted or top-dose-only effect, or another doubt; inactive = no such curve, though single readings can be large or run the other way.

CCN(CC)CCSc1nnc2c3cc(F)ccc3n(Cc3ccccc3)c2n1 was read as Pf growth 96h 5%, CHX counter -4, Shiga toxin inh -6, HCMV antiviral -22 and HCV inh inconclusive.
Screening Cc1cc(C(=O)Cn2nc(C(=O)O)c3ccccc3c2=O)c(C)n1-c1ccccc1 returned Pf growth 96h 103%, CHX counter 59*, Pf growth 48h 99%, Shiga toxin inh 95*, HCMV antiviral -26 and HCV inh inconclusive.
Screening CN(C)c1cccc(C(=O)OCCCC(=O)c2ccc(F)cc2)c1 returned Pf growth 96h 12%, Pf growth 48h -18%, HCMV antiviral 2 and HCV inh inconclusive.
`C[C@]12c3[nH]c4ccccc4c3CCN1C(=O)C(CC(=O)NCc1cccc(C(F)(F)F)c1)C[C@@H]2C(=O)N1CCOCC1` (some centres undefined) gave HCMV antiviral 8 and HCV inh inconclusive.
For COc1ccc2cnn(-c3ccc(OC(F)(F)F)cc3)c(=O)c2c1OC the results were Pf growth 96h 11%, CHX counter 2, Pf growth 48h 1%, Shiga toxin inh -7, HCMV antiviral -7 and HCV inh 5%.
COC(=O)c1ccccc1NC(=O)COC(=O)CSc1nnc(N)s1 was read as Pf growth 96h -2%, CHX counter -1, Pf growth 48h 5%, Shiga toxin inh 1, HCMV antiviral -18 and HCV inh 7%.
N#C/C(=C\c1ccc(OCc2ccccc2)cc1)C(N)=O was read as Pf growth 96h 6%, CHX counter 24*, Pf growth 48h 106%, Shiga toxin inh 90*, HCMV antiviral -19 and HCV inh 10%.
`N/C(=N\O)c1ccc(NC(=O)c2cccs2)cc1` gave Pf growth 96h 3%, CHX counter 58*, Pf growth 48h 139%, Shiga toxin inh 109*, HCMV antiviral 41 and HCV inh 0%.
For O=C(COc1cc2oc(=O)c3c(c2cc1Cl)CCC3)N1C[C@H]2C[C@@H](C1)c1cccc(=O)n1C2 the results were Pf growth 96h inconclusive, CHX counter -3, Pf growth 48h inconclusive, Shiga toxin inh 2, HCMV antiviral -37 and HCV inh -5%.
Screening S=C(NCCc1ccccn1)Nc1ccccc1Cl returned Pf growth 96h -20%, CHX counter 11, Pf growth 48h 17%, Shiga toxin inh 22, HCMV antiviral 43 and HCV inh -2%.
For CCCCCCCN1C2=NCCCN2c2ccccc21 the results were Pf growth 96h -4%, CHX counter -5, Pf growth 48h 2.9µM*, Shiga toxin inh -18, HCMV antiviral inconclusive and HCV inh 10µM*.
For Cc1cc(OCc2cc(C(=O)NC(C)c3cnn(C)c3)no2)cc(C)c1Cl (centres undefined) the results were HCMV antiviral 75.
For Cc1cc(C(F)(F)F)nc(SCC(=O)c2cccc([N+](=O)[O-])c2)n1 the results were Pf growth 96h inconclusive, CHX counter -2, Pf growth 48h inconclusive, Shiga toxin inh -9, HCMV antiviral -37 and HCV inh inconclusive.
Screening Cc1ccc(S(=O)(=O)CCC(=O)NCCN2C(=O)S/C(=C\c3ccccc3)C2=O)cc1 returned Pf growth 96h inconclusive, CHX counter 16*, Pf growth 48h 4%, Shiga toxin inh 36, HCMV antiviral -26 and HCV inh inconclusive.
Screening Cc1ccc(-c2nc3ccccc3o2)cc1NC(=S)NC(=O)c1cc2ccccc2o1 returned Pf growth 96h 29%, CHX counter 45*, Pf growth 48h 142%, Shiga toxin inh 85*, HCMV antiviral 69 and HCV inh -11%.
`CCOc1ccc(C(=O)Nc2ccccc2N2CCOCC2)cc1` gave Pf growth 96h inconclusive, CHX counter -3, Pf growth 48h inconclusive, Shiga toxin inh -15, HCMV antiviral inconclusive and HCV inh -14%.
For CCOC(=O)c1[nH]c2ccccc2c1NC(=S)Nc1cccc(C)c1 the results were Pf growth 96h 59%, CHX counter 32*, Pf growth 48h 86%, Shiga toxin inh 27, HCMV antiviral 125 and HCV inh 0%[8.37 µM].
Clc1ccc(-c2cc(C3CCNCC3)[nH]n2)cc1 was read as Pf growth 96h inconclusive, CHX counter 14, Pf growth 48h inconclusive, Shiga toxin inh -3, HCMV antiviral -5 and HCV inh inconclusive.
